POLI inh = blocks human DNA polymerase iota activity; Q9UNA4; Pol iota fluorescent replication assay, 10 min; Potency, µM (titrated, usually from 115 µM), usual class: inhibitors; 1% of 390,000 active; AID 588590
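Pol iota at 10 nM preincubated 15 min with compounds at room temperature; reaction started with fluorescent substrate, 50 nM final. Fluorescence read kinetically at 0 and 10 min; buffer-only wells as negative control.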
Pol beta inh = blocks human DNA polymerase beta activity; P06746; Pol beta primer extension/strand displacement, fluorescence kinetic; Potency, µM (doses to about 114 µM), usual class: inhibitors; 1.3% of 340,000 active
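Human Pol beta at 10 nM; strand-displacement substrate 50 nM final. Compound exposure 15 min at room temperature before start, reaction 10 min at room temperature.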
FEN1 inhibitor = human FEN1 inhibition | Recombinant FEN1 flap cleavage, fluorescence, 15 min | Potency, µM (highest dose often 114 µM), usual class: inhibitors | 0.35% of 390,000 active | P39748; note: nearly all actives have a fitted effect of over 65% in size
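Recombinant FEN1 (10 nM) was preincubated with pin-transferred compounds for 15 min at room temperature, then flap DNA substrate (50 nM final) was added. Plates were read at 0 and 15 min, and normalized concentration–response data were fitted to a four-parameter Hill equation.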
Pol eta inh = DNA polymerase eta (human) inhibition. Q9Y253. recombinant Pol eta, fluorescent DNA replication assay. Potency, µM (doses to about 114 µM), usual class: inhibitors. 1.2% of 390,000 active. AID 588591
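Pol eta (10 nM) was preincubated with compounds for 15 min at room temperature, after which fluorescent replication substrate (50 nM final) was added to start the reaction. Fluorescence was read kinetically at 0 and 10 min.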
POLK inh = DNA polymerase kappa (human) inhibition. AID 588579. Q9UBT6. Potency, µM (titrated, usually from 107 µM), actives largely listed as inhibitors. 0.53% of 400,000 active. purified Pol kappa, fluorescent DNA synthesis assay, 10 min
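Fluorescent qHTS in 1536-well format: enzyme (10 nM) and compound sat 15 min at room temperature before 50 nM substrate (final) was added. Signal taken at 0 and 10 min; no-enzyme buffer wells were negative controls.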
WRN inhibitor = WRN helicase (human) inhibition; Q14191; WRN helicase unwinding, fluorescent forked duplex, kinetic; Potency, µM (titrated, usually from 114 µM), usual class: inhibitors; 0.46% of 360,000 active; AID 651768; note: nearly all actives have a fitted effect of over 55% in size
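Kinetic red-fluorescence monitoring (525/598 nm) tracks WRN helicase activity after 100 nM fluorophore-quencher forked duplex and 2 mM ATP are added to 20 nM enzyme pretreated 15 min at room temperature with compound.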
Large screens that a line does not name were inactive; ! = not active in a repeat. A selection: hits, their analogues and other compounds. The true share with any hit is near 2.4%. Calls come from the whole dose curve; as a rule, active = well fitted curve in the direction sought with a large enough effect; inconclusive = small, poorly fitted or top-dose-only effect, or another doubt; inactive = no such curve, though single readings can be large; an effect the other way counts as inactive or inconclusive.

O=C(O)C1=CC(=C(c2ccc(O)c(C(=O)O)c2)c2ccc(O)c(C(=O)O)c2)C=CC1=O	POLI inh 0.0501µM!, Pol beta inh 0.0224µM, FEN1 inhibitor 0.794µM, Pol eta inh 0.126µM, POLK inh 0.631µM! (no result: WRN inhibitor)
CCCCNC(=O)C1CCCN(S(=O)(=O)CCC)C1 (stereo unspecified)	none (no result: WRN inhibitor)
CC(=O)c1ccccc1NS(=O)(=O)c1cccc2nsnc12	POLI inh 44.7µM, Pol beta inh 25.1µM, Pol eta inh 50.1µM, POLK inh 79.4µM
Cc1cc2ccccc2c[n+]1C1CCCCC1	none (no result: Pol beta inh, Pol eta inh, WRN inhibitor)
NCc1ccccc1CC(=O)N[C@@H]1C(=O)N2C(C(=O)O)=C(CSc3nnnn3CC(=O)O)CS[C@@H]12	none (no result: POLI inh, Pol beta inh, FEN1 inhibitor, Pol eta inh, WRN inhibitor)
CCc1ccc(-c2ccc(SCC(=O)Nc3nnc(C)s3)nn2)cc1	Pol beta inh 39.8µM, WRN inhibitor inconclusive
COc1ccc(O)c(/C=N/NC(=O)c2ccc(CSc3nc(C)cc(C)n3)cc2)c1	POLI inh inconclusive, Pol beta inh 25.1µM, Pol eta inh inconclusive, POLK inh inconclusive, WRN inhibitor inconclusive
[O-][n+]1onc2c1CCC(=N/O)/C2=N\Nc1ccccc1	Pol beta inh 40µM (no result: POLI inh, FEN1 inhibitor, Pol eta inh, POLK inh, WRN inhibitor)
O=C(O)c1ccccc1-n1cnnn1	none
O=C(Nc1nc(-c2cccs2)cs1)C1CC(=O)N(c2ccc3c(c2)OCCO3)C1 (stereo unspecified)	none (no result: Pol beta inh, Pol eta inh, WRN inhibitor)
Cc1ccccc1-n1c(=O)/c(=C\c2ccco2)s/c1=C(/C#N)C(=O)Nc1ccccc1	none
CCCC[C@@H](C)/C=C(C)/C=C(\C)C(=O)NC1=C[C@@](O)(/C=C/C=C/C=C/C(=O)NC2=C(O)CCC2=O)[C@@H]2O[C@@H]2C1=O	POLK inh 26.7µM (no result: POLI inh, Pol beta inh, FEN1 inhibitor, Pol eta inh, WRN inhibitor)
Cc1cc(=O)oc2cc(OCC(=O)NCc3ccco3)ccc12	none
Cc1cc(N2CCN(c3ccccc3F)CC2)n2cnnc2n1	none (no result: WRN inhibitor)
O=C(O)c1cn(-c2ccc(F)cc2)c2cc(N3CCNCC3)c(F)cc2c1=O	POLI inh inconclusive, FEN1 inhibitor 45µM (no result: Pol beta inh)
O=C1CC(c2ccco2)Sc2nc3ccccc3n21 (stereo unspecified)	POLI inh 20µM, POLK inh 50.1µM, WRN inhibitor inconclusive
CC(C)=CC(=O)OCC(=O)Nc1ncc(Cl)c(C)c1Cl	POLI inh inconclusive, Pol beta inh 40µM, Pol eta inh 79µM, POLK inh inconclusive, WRN inhibitor inconclusive
Cc1cc(=O)[nH]c2nnc(SCc3ccc(Cl)c(Cl)c3)n12	Pol beta inh inconclusive (no result: WRN inhibitor)
CCCOc1ccc(C(C)=O)cc1CSc1nc(O)cc(=O)[nH]1	POLI inh 35µM, Pol beta inh inconclusive, POLK inh inconclusive
COc1ccccc1C(=O)Nc1cc(-c2cccc(Br)c2)nn1-c1ccccc1	none (no result: WRN inhibitor)
COc1ccc(NC(=O)NCc2cccn2Cc2ccc(F)cc2)cc1OC	none (no result: WRN inhibitor)
CCCCn1c(NC(=O)c2ccccc2Cl)c(C#N)c2nc3ccccc3nc21	POLI inh 3.5µM, FEN1 inhibitor inconclusive, Pol eta inh 20µM
COc1ccc(-n2c(O)c(C=Nc3ccccc3)c3ccccc3c2=O)cc1	none
COCCN1C(=O)/C(=C/c2ccc(N3CCCC3)cc2C)SC1=S	POLI inh inconclusive, WRN inhibitor 79.4µM
CC(=O)NN1C(=O)/C(=C\c2ccc(O)cc2)SC1=S	POLI inh inconclusive
COc1ccc(CCNC(=O)Cn2nnc(-c3ccc(C(F)(F)F)cc3)n2)cc1OC	POLI inh inconclusive (no result: WRN inhibitor)
CC[C@H](C)/C=C/C1=CC2=C(Cl)C(=O)[C@@]3(C)OC(=O)C(C(=O)[C@H](C)[C@@H](C)O)=C3C2=CO1	POLI inh inconclusive, FEN1 inhibitor inconclusive, Pol eta inh 17.8µM, POLK inh inconclusive, WRN inhibitor inconclusive (no result: Pol beta inh)
COc1ncc2nc(-c3ccc(Cl)cc3)c(=O)n(Cc3cccs3)c2n1	none (no result: POLI inh, Pol beta inh, FEN1 inhibitor, Pol eta inh, WRN inhibitor)
CCOC(=O)/C=C1\SCC(=O)N1CC(O)CN1C(=O)CS/C1=C\C(=O)OCC	none
COc1cc(OC)cc(C(=O)Nc2nnc(NC(=S)Nc3ccccc3)s2)c1	Pol eta inh inconclusive, POLK inh 79µM, WRN inhibitor inconclusive
Cc1cccc(Cn2c(=O)n(CCc3ccccc3)c(=O)c3sc4ccccc4c32)c1	none (no result: WRN inhibitor)
Clc1ccc(-c2csc(N/N=C/c3cccnc3)n2)c(Cl)c1	Pol beta inh 79µM
O=C(c1ccncc1)N1C2C=CC(C2)C1(C(F)(F)F)C(F)(F)F (stereo unspecified)	none (no result: POLI inh, FEN1 inhibitor, Pol eta inh, POLK inh, WRN inhibitor)
O=C(CSc1nc(NS(=O)(=O)c2ccccc2)cc(=O)[nH]1)Nc1ccc(Cl)cc1	POLI inh 16µM, Pol beta inh 20µM, POLK inh 45µM, WRN inhibitor inconclusive
COc1ccccc1-n1c(SCC(=O)NC(C)(C)C)nc(O)cc1=O	none
Cc1ccc(CNC(=O)c2c[nH]c3ccc(S(=O)(=O)Nc4ccc(C(C)C)cc4)cc3c2=O)cc1	POLI inh inconclusive, Pol eta inh 79.4µM (no result: WRN inhibitor)
C#CCOCCOCCOCCNc1nc(N2CCN(C(=O)CCCCCCCCCCNC(=O)[C@H]([C@@H](C)CC)n3cc(CCCCN=C(N)N)nn3)CC2)nc(N2CCN(C(=O)CCCCCCCCCCNC(=O)[C@H](CCCCN)n3cc(C)nn3)CC2)n1	POLI inh inconclusive, FEN1 inhibitor 25µM, Pol eta inh inconclusive, WRN inhibitor 28µM (no result: Pol beta inh)
Cc1c(C(=O)NC(C)C)oc2c1-c1[nH]ncc1CC2	POLI inh 25µM
Cc1ccc2nc(/C(C#N)=C\c3cc(C)n(-c4cccc([N+](=O)[O-])c4)c3C)[nH]c2c1	none
COc1cc(N2C(=O)C=CC2=O)ccc1N1C(=O)C=CC1=O	POLI inh 40µM, FEN1 inhibitor 50µM, Pol eta inh 25µM, POLK inh 40µM, WRN inhibitor 20µM (no result: Pol beta inh)
CC(=O)c1ccc(N2CCN(C(=O)COc3ccc4c(c3)CCC4)CC2)cc1	POLI inh 79µM, Pol beta inh 10µM, Pol eta inh 56µM, POLK inh inconclusive
CCC(CC)NC(=O)Cc1ccc(S(=O)(=O)N2CCOCC2)s1	POLI inh inconclusive, Pol beta inh inconclusive, Pol eta inh 10µM
Nc1nc2c(nc(Sc3ccc(Cl)cc3)n2C2OC(CO)C(O)C2O)c(=O)[nH]1 (stereo unspecified)	none (no result: POLI inh, Pol beta inh, FEN1 inhibitor, Pol eta inh, WRN inhibitor)
COc1cc(/C=C2\C(=N)N3N=C(S(C)(=O)=O)SC3=NC2=O)cc(OC)c1OCCOc1ccc(C)cc1	POLI inh inconclusive
Clc1ccccc1Nc1nc(-c2ccncc2)nc2ccccc12	POLI inh 50µM
COc1cc(/C=C2/C(=O)NN(c3ccc(Cl)cc3)C2=O)cc(Br)c1O	POLI inh inconclusive, Pol beta inh inconclusive
N#C/C(=C(/O)COC(=O)c1ccc(Cl)c(S(=O)(=O)N2CCOCC2)c1)c1nc2ccccc2[nH]1	none
O=C(Cc1cccs1)N/N=C\c1ccc([N+](=O)[O-])s1	FEN1 inhibitor inconclusive
O=C(NC1CCCc2ccccc21)c1cnn2c1NC(=C1CC1)C=C2C(F)F (stereo unspecified)	none (no result: Pol beta inh, Pol eta inh, WRN inhibitor)
CCc1ccc(NC(=O)CSc2ccc3nc(-c4ccc(OC)cc4)cn3n2)cc1	none (no result: WRN inhibitor)
CCOC(=O)c1c(N)n(-c2ccc(N)cc2)c2nc3ccccc3nc12	POLI inh 79µM, Pol beta inh inconclusive
Cc1ccccc1OCc1nc2c3cnn(-c4cccc(F)c4)c3ncn2n1	none (no result: Pol eta inh, WRN inhibitor)
